# PubChem BioAssay (EPA / NIEHS)
# Where “and” joins values, the source holds several entries; their conditions need not be identical. Equal values may be shown once. More than one record can exist for a structure, and the calls need not agree. Calls of active or inactive are those of the source. How the source made its calls: active means hit-call score of the fitted dose curve at least 0.9, where 1 is the maximum; inactive means score below 0.9.
# Test: APR_HepG2_MitoticArrest_24hr: Apredica 24-hour HepG2 Assay for Mitotic Arrest (AID 2282910)
# Details: high-content imaging, actives raise or lower the signal
# Procedure: APR_HepG2_24hr is a cell-based, multiplexed-readout assay that uses HepG2, a human liver cell line, with measurements taken at 24 hours after chemical dosing in a 384-well plate.APR_HepG2_MitoticArrest_24hr is one of 10 assay component(s) measured or calculated from the APR_HepG2_24hr assay. It is designed to make measurements of cell phenotype, a form of morphology reporter, as detected with fluorescence intensity signals by HCS Fluorescent Imaging technology.Data from the assay component APR_HepG2_MitoticArrest_24hr was analyzed into 1 assay endpoint. This assay endpoint, APR_HepG2_MitoticArrest_24hr, was analyzed with bidirectional fitting relative to DMSO as the negative control and baseline of activity. Using a type of morphology reporter, measures of protein for gain or loss-of-signal activity can be used to understand the signaling at the pathway-level as they relate to the gene . Furthermore, this assay endpoint can be referred to as a primary readout, because this assay has produced multiple assay endpoints where this one serves a signaling function. To generalize the intended target to other relatable targets, this assay endpoint is annotated to the cell cycle intended target family, where the subfamily is arrest.
# Cells were treated with dimethyl sulfoxide (DMSO) as a solvent control at a final concentration of 0.5% v/v or with compounds in DMSO with a resulting final DMSO concentration of 0.5% v/v. Compound treatment was done at concentrations of 0.39, 0.78, 1.56, 3.12, 6.24, 12.5, 25, 50, 100, and 200 uM in duplicate on each plate. Cells were treated with compounds for 1, 24, or 72 hr. Carbonyl […] m-chloro-phenylhydrazone (CCCP) and taxol were used as positive controls for mitochondrial function and cytoskeletal stability, respectively; DMSO served as the negative control for this experiment. Cells were fixed by the direct addition of 50 uL formaldehyde in Hank's Balanced Salt Solution (HBSS) to a final concentration of 3.7%. After incubation in the fixation medium for 30 min at room temperature (293-298 K), cells were rinsed twice with HBSS and treated with cell permeabilization buffer (16 uL of 0.5% Triton X-100) for 10 min at room temperature (293-298 K) before labeling. For mitochondrial membrane potential and mitochondrial measurements, pre-fixed cells were incubated with 50 uL of MitoTracker Red CMXRos (Invitrogen) at a concentration of 250 nM for 30 min before fixation. In the remaining cases, post-fixed cells were labeled by incubation with a multiplexed mixture of primary antibodies in HBSS for 60 min at room temperature (293-298 K) to detect immunoreactivity of c-Jun (1:500), phospho-histone H3 (1:100), phospho-histone H2A.x (1:200), p53 (1:400), alpha-tubulin (1:200) and Hoechst 33342 (2 ug/mL). Cells were labeled for multiplexed imaging on two separate plates: a) Hoechst 33342, MitoTracker Red, phospho-histone H3, and alpha-tubulin, and b) Hoechst 33342, phospho-histone H2A.x, and c-Jun. A final rinse with HBSS (50 uL) was performed before analysis. The primary and secondary antibodies for the proteins were phospho-histone H3 (rabbit anti-phospho-histone H3 and FITC-donkey anti-rabbit IgG), phospho-histone H2A.x (mouse anti-phospho-histone H2A.x and FITC-donkey anti-mouse IgG), c-Jun (rabbit anti-phospho-c-Jun and Cy3-donkey anti-rabbit IgG), p53 (sheep anti-p53 and Cy5-donkey anti-sheep IgG), alpha-tubulin (mouse anti-alpha-tubulin and Cy5-donkey anti-mouse IgG). These antibodies are available as the CellCiphr HepG2 assay kit (Millipore).Digital images of each well were captured using a Cellomics ArrayScan VTI (Thermo Scientific Cellomics) (0.8 NA objective, 0.63x optical coupler, and XF-93 filter set) at 20x magnification. The images were acquired using the autofocus feature of the ArrayScan instrument, which entails the following steps. First, the camera focuses on channel 1 (Hoechst 33342), where nuclei are identified. Second, a Z offset of 1 um is used for capturing mitochondria (MitoTracker Red). […]
Structure (SMILES),AC50,outcome
CC(=O)[C@H]1CC[C@H]2[C@@H]3CCC4=CC(=O)CC[C@]4(C)[C@H]3CC[C@]12C,100 µM (active),
CCOC(=O)COc1cc(-n2ncc(C(F)(F)F)c(C)c2=O)c(F)cc1Cl,,inactive
CC1(C)C(C=C(Cl)Cl)C1C(=O)OCc1cccc(Oc2ccccc2)c1 (stereo not given),,inactive
N[C@@H](Cc1cc(I)c(Oc2ccc(O)c(I)c2)c(I)c1)C(=O)O,,inactive
COc1nc(C)nc(NC(=O)NS(=O)(=O)c2ccccc2OCCCl)n1,,inactive
COC(=O)c1ccccc1C(=O)O,,inactive
CCC(C)OC(=O)N1CCCCC1CCO (stereo not given),,inactive
C#C[C@]1(O)CC[C@H]2[C@@H]3CCC4=CC(=O)CC[C@@H]4[C@H]3CC[C@@]21CC,,inactive
O=C(O)C1(C(=O)Nc2ccc(Cl)cc2Cl)CC1,,inactive
CCCCCOC(=O)COc1cc(N2C(=O)C3=C(CCCC3)C2=O)c(F)cc1Cl,,inactive
COC(=O)c1ccccc1S(=O)(=O)NC(=O)Nc1nc(OC(F)F)cc(OC(F)F)n1,,inactive
COC(=O)c1ccc(I)cc1S(=O)(=O)NC(=O)Nc1nc(C)nc(OC)n1,,inactive
COc1c(Cl)ccc(Cl)c1C(=O)O,,inactive
CCCCC(CC)COC(=O)c1ccccc1C(=O)O (stereo not given),,inactive
O=C(c1ccc(O)cc1O)c1ccc(O)cc1O,,inactive
Cc1nn(C)c(Oc2ccccc2)c1C=NOCc1ccc(C(=O)OC(C)(C)C)cc1,,inactive
COC(=O)c1ccc(CNS(C)(=O)=O)cc1S(=O)(=O)NC(=O)Nc1nc(OC)cc(OC)n1,,inactive
CCCOC(=O)c1ccc(C(=O)OCCC)nc1,,inactive
CCNc1nc(N)nc(Cl)n1,,inactive
CC(C)(c1ccc(O)cc1)c1ccc(O)cc1,,inactive

Structure (SMILES),AC50,outcome
CC(=O)S[C@@H]1CC2=CC(=O)CC[C@]2(C)[C@H]2CC[C@@]3(C)[C@@H](CC[C@@]34CCC(=O)O4)[C@H]12,30.2 µM (active),
CCN(CC)C(=O)c1cccc(C)c1,,inactive
CCCN(CCC)C(=O)SCC,,inactive
CCOC(=O)C(C)Oc1ccc(Oc2cnc3cc(Cl)ccc3n2)cc1 (stereo not given),,inactive
CCOC(=O)NCCOc1ccc(Oc2ccccc2)cc1,,inactive
S=C(S)NCCNC(=S)S.[Mn+2].[S-]C([S-])=NCCN=C([S-])[S-].[Zn+2],55.2 µM (active) and 107 µM (active),inactive
COC(=O)c1cccc(C)c1S(=O)(=O)NC(=O)Nc1nc(OCC(F)(F)F)nc(N(C)C)n1,,inactive
OB(O)O,,inactive
CCCCCCC(C)OC(=O)COc1nc(F)c(Cl)c(N)c1Cl (stereo not given),,inactive
N#CSCSc1nc2ccccc2s1,,inactive
CCOC(=O)c1ccc(O)cc1,,inactive
COC(=O)c1c(Cl)nn(C)c1S(=O)(=O)NC(=O)Nc1nc(OC)cc(OC)n1,,inactive
CCSC(=O)N(CC(C)C)CC(C)C,,inactive
CC(C)CCCCCCc1ccc(O)cc1,26.3 µM (active),
CCCCOCCOCCOCc1cc2c(cc1CCC)OCO2,,inactive
S=C([S-])NCCNC(=S)[S-].[Mn+2],,inactive
COC(=O)CSc1cc(N=c2sc(=O)n3n2CCCC3)c(F)cc1Cl,,inactive
CCCOC(=O)NCCCN(C)C,,inactive
CCCCOC(=O)[C@@H](C)Oc1ccc(Oc2ccc(C(F)(F)F)cn2)cc1,,inactive
